PubChem BioAssay (NCATS)
Inconclusive results are not listed. A number with no mark means an inactive call. The source made the active and inactive calls. The call rests on the fitted dose curve; in most records, active means well fitted cell-killing curve with a large enough effect; inconclusive means small, poorly fitted or top-dose-only effect, or effect the other way; inactive means flat fitted curve, though single readings scatter.

tested on: CAOV3; assay: Primary qHTS to identify gynecologic anti-cancer compounds using libraries of approved drugs and bioactive compounds (AID 1345084); settings: Gynecologic cancer cell panel viability, ATPlite luminescence, 48 h; series mostly up to 57.5 µM; activity change, negative = cytotoxicity: at the top concentration; further: nearly all actives have a fitted effect of over 55% in size
Outline: (§1)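 Five-concentration response, 48 h; readout is ATP-driven luciferase luminescence.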
On the % scale 0 is the no-effect control and ±100 the full control effect; potency means the concentration at half of the fitted maximal effect.

| SMILES | Potency | activity change, negative = cytotoxicity [%] |
| --- | --- | --- |
| Cn1c(=O)n(-c2ccc(C(C)(C)C#N)cc2)c2c3cc(-c4cnc5ccccc5c4)ccc3ncc21 | 0.562 µM (active) | – |
| Cc1c(C)n(Cc2ccc(-c3ccccc3C(=O)O)cc2)c2ccc(C(=O)N[C@@H](C)c3ccc([N+](=O)[O-])cc3)cc12 | – | 10.9 |
| O=C(CCCCCCC(=O)Nc1ccc([C@H]2O[C@@H](CSc3nc(-c4ccccc4)c(-c4ccccc4)o3)C[C@@H](c3ccc(CO)cc3)O2)cc1)NO | – | 5.48 |
| O=c1c2ccccc2nc2n1CCc1c-2[nH]c2ccccc12 | – | 21.8 |
| NCC(=O)Nc1ccc(-n2nc(C(F)(F)F)cc2-c2ccc3c(ccc4ccccc43)c2)cc1 | – | -19.6 |
| Cc1nc2ccc(CN(C)c3ccc(C(=O)N[C@@H](CCC(=O)O)C(=O)O)s3)cc2c(=O)[nH]1 | – | 6.97 |

tested on: CASKI; assay: as above; settings: Gynecologic cancer cell panel viability, ATPlite luminescence, 48 h; series mostly up to 57.5 µM; activity change, negative = cytotoxicity: at the top concentration
Outline: as §1

| SMILES | Potency | activity change, negative = cytotoxicity [%] |
| --- | --- | --- |
| CC(C)c1cnn2c(NCc3ccccc3)cc(N[C@@H](CO)[C@H](O)CO)nc12 | 4.47 µM (active) | – |
| CN1CCN(Cc2ccc(NC(=O)Nc3ccc(Oc4cc(NC(=O)C5CC5)ncn4)cc3)cc2C(F)(F)F)CC1 | 1.78 µM (active) | – |
| Cc1ccc2nc(NC(=O)CSc3nc4c(c(=O)n3-c3ccccc3)SCC4)sc2c1 | – | 8.48 |
| CNC(=O)c1ccccc1Nc1nc(Nc2ccc(N3CCOCC3)cc2OC)ncc1Cl | 10 µM (active) | – |
| CC(C)c1noc(N2CCC(COc3ccc(-c4ccc(S(C)(=O)=O)cc4)nc3)CC2)n1 | – | 0.714 |
| C=CC(=O)Nc1cccc(Oc2nc(Nc3ccc(N4CCN(C)CC4)cc3OC)ncc2Cl)c1 | 17.8 µM (active) | – |
| Cc1nc(Nc2n[nH]c3c2CN(C(=O)N[C@H](CN(C)C)c2ccccc2)C3(C)C)c2sccc2n1 | 7.94 µM (active) | – |
| Cc1c(C)n(Cc2ccc(-c3ccccc3C(=O)O)cc2)c2ccc(C(=O)N[C@@H](C)c3ccc([N+](=O)[O-])cc3)cc12 | – | 13.9 |
| O=C(CCCCCCC(=O)Nc1ccc([C@H]2O[C@@H](CSc3nc(-c4ccccc4)c(-c4ccccc4)o3)C[C@@H](c3ccc(CO)cc3)O2)cc1)NO | – | -2.64 |
| NC1(Cc2ccc(Cl)cc2)CCN(c2ncnc3[nH]ccc23)CC1 | – | -29.3 |
| Cc1[nH]nc2ccc(-c3cncc(OC[C@@H](N)Cc4ccccc4)c3)cc12 | 6.31 µM (active) | – |
| Cc1ccc(C(=O)Nc2cccc(C(F)(F)F)c2)cc1-c1ccc2nc(NCCN3CCOCC3)ncc2c1 | 14.1 µM (active) | – |
| O=c1c2ccccc2nc2n1CCc1c-2[nH]c2ccccc12 | – | 7.2 |
| CN(C)Cc1c(C(=O)NCCOc2ccc(C(=O)NO)cc2)oc2ccccc12 | 3.98 µM (active) | – |
| COc1cc2c(NC3CCN(C(C)C)CC3)nc(C3CCCCC3)nc2cc1OCCCN1CCCC1 | 20 µM (active) | – |
| CCCCOc1c(C(=O)c2c(F)cc(C)cc2F)cnc2n[nH]cc12 | – | -3.32 |
| NCC(=O)Nc1ccc(-n2nc(C(F)(F)F)cc2-c2ccc3c(ccc4ccccc43)c2)cc1 | – | -6.06 |
| Cc1cc(CN2CCN(c3c(Br)cnc4nc(-c5ccc(N6CCN(C)CC6)cc5)[nH]c34)CC2)no1 | – | -0.0132 |
| Cc1nc2ccc(CN(C)c3ccc(C(=O)N[C@@H](CCC(=O)O)C(=O)O)s3)cc2c(=O)[nH]1 | – | -34.9 |
| CCS(=O)(=O)c1cccc(-c2cc(C(=O)NC3CCN(C)CC3)c(C)c3[nH]c4ncc(C)cc4c23)c1 | 2.82 µM (active) | – |
| Cc1cn2c(-c3cn[nH]c3)cnc2c(Nc2ccc(C(=O)N3CCNCC3)cc2F)n1 | – | -14.9 |
